The record followed here is PubChem BioAssay (NCATS).

Results filed as inconclusive are left out. Unmarked numbers belong to inactive results. The source made the active and inactive calls. Calls come from the whole dose curve; as a rule, active = well fitted curve in the direction sought with a large enough effect; inconclusive = small, poorly fitted or top-dose-only effect, or another doubt; inactive = no such curve, though single readings can be large; an effect the other way counts as inactive or inconclusive.

Test [1] concerns CRL-7250. Kind of test: Cytotoxic Profiling of Annotated Libraries Using Quantitative High-Throughput Screening (AID 1296008). Note: nearly all actives have a fitted effect of over 60% in size. The settings on record: Five cell lines viability, CellTiter-Glo ATP luminescence, 48-72 h; max response: active compounds read low. In short, it runs like this:
(§1)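 Compounds were pin-transferred onto cells and incubated 48 or 72 hr at 37 degree Celsius, 95% humidity. CellTiter-Glo was added, plates sat 10 min at room temperature, then ATP-coupled luminescence was imaged as the viability read-out.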
On the technique in general: Cellular ATP, detected with luciferase, serves as a proxy for viable cell number.

Another test has as its system HEK293. The description is as above. The following applies: Five cell lines viability, CellTiter-Glo ATP luminescence, 48-72 h; max response: active compounds read low. In short, it runs like this:
as §1

Test [2] has as its system HaCat. Described as above. The following applies: Five cell lines viability, CellTiter-Glo ATP luminescence, 48-72 h; max response: active compounds read low. In short, it runs like this: as §1
For the next test, the system named is KB-3-1. The test is described as above. The settings on record: Five cell lines viability, CellTiter-Glo ATP luminescence, 48-72 h; max response: active compounds read low. A digest of the protocol: as §1
In test [3] the test system is NIH3T3. Described as above. The following applies: Five cell lines viability, CellTiter-Glo ATP luminescence, 48-72 h; max response: active compounds read low. In short, it runs like this: as §1
Another test concerns MCC-13. Kind of test: qHTS assay to identify novel small-molecules to repurpose for Merkel cell carcinoma treatment (AID 1296009). Note: nearly all actives have a fitted effect of over 60% in size. The settings on record: MCC and control cell lines, CellTiter-Glo viability, 72 h; series mostly up to 46 µM. A digest of the protocol:
(§2)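 Luminescence from CellTiter-Glo, read 10 min after addition at room temperature, reported viability following a 72 hr, 37 degree celsius treatment with NPC or MIPE compounds in titration; values normalized to plate controls.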
For orientation: Quantitative high-throughput screening tests each substance at several concentrations.

The test system of a further test is MCC-26. Described as above. The settings on record: MCC and control cell lines, CellTiter-Glo viability, 72 h; series mostly up to 46 µM. In short, it runs like this:
as §2

In the next test the test system is MKL-1. Described as above. The settings on record: MCC and control cell lines, CellTiter-Glo viability, 72 h; series mostly up to 46 µM. In short, it runs like this:
as §2

In another test the test system is MKL-2. Described as above. The following applies: MCC and control cell lines, CellTiter-Glo viability, 72 h; series mostly up to 46 µM. In short, it runs like this:
as §2

The next test has as its system UISO. The test is described as above. The following applies: MCC and control cell lines, CellTiter-Glo viability, 72 h; series mostly up to 46 µM. In short, it runs like this:
as §2

The next test has as its system WaGa. The test is described as above. The following applies: MCC and control cell lines, CellTiter-Glo viability, 72 h; series mostly up to 46 µM. In short, it runs like this: as §2
Another test deals with C33A. In words: Primary qHTS to identify gynecologic anti-cancer compounds using libraries of approved drugs and bioactive compounds (AID 1345084). Note: nearly all actives have a fitted effect of over 55% in size. The following applies: Gynecologic cancer cell panel viability, ATPlite luminescence, 48 h; series mostly up to 57.5 µM. In short, it runs like this:
(§3)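 Cells, 1,000 per well, plated 16 h, then exposed 48 h at 37 C to compounds. Viability by ATPlite luminescence after 15 min at room temperature.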

A further test concerns CAOV3. Described as above. The settings on record: Gynecologic cancer cell panel viability, ATPlite luminescence, 48 h; series mostly up to 57.5 µM. A digest of the protocol:
as §3

A further test has as its system CASKI. Described as above. The settings on record: Gynecologic cancer cell panel viability, ATPlite luminescence, 48 h; series mostly up to 57.5 µM. In short, it runs like this:
as §3

For a further test, the system named is Es-2. The test is described as above. The settings on record: Gynecologic cancer cell panel viability, ATPlite luminescence, 48 h; series mostly up to 57.5 µM. A digest of the protocol:
as §3

The subject of a further test is HeLa. Described as above. The settings on record: Gynecologic cancer cell panel viability, ATPlite luminescence, 48 h; series mostly up to 57.5 µM. A digest of the protocol:
as §3

Test [4] relates to HACAT. Kind of test: qHTS assay to identify novel small-molecules to repurpose for Merkel cell carcinoma treatment (AID 1296009). Note: nearly all actives have a fitted effect of over 60% in size. The following applies: MCC and control cell lines, CellTiter-Glo viability, 72 h; at 44.8 µM (top of the series) unless noted. In short, it runs like this:
as §2

Test [5] relates to NIH3T3. The description is as above. The following applies: MCC and control cell lines, CellTiter-Glo viability, 72 h; at 44.8 µM (top of the series) unless noted. In short, it runs like this: as §2
Test [6] relates to CRL-7250. The test is described as above. The following applies: MCC and control cell lines, CellTiter-Glo viability, 72 h; at 44.8 µM (top of the series) unless noted. A digest of the protocol: as §2
% is set by controls: 0 for no effect and ±100 for the full control effect; potency is the fitted concentration of half-maximal effect.

`CCCOC(=O)Cc1ccc(OCC(=O)N(CC)CC)c(OC)c1`: the max response in the test on CRL-7250 [1] is -7.4%; in the test on HEK293 it was -10.1%; in the test with HaCat [2] it was -1.71%; in the test with KB-3-1, -8.87%; in the test on NIH3T3 [3], -20.5%. Besides, the Potency entry in the test on MCC-13, with MCC-26, in the test with MKL-1, in the test with MKL-2, in the test with UISO and in the test with WaGa was “inactive” in each case. Besides, the Potency result in the test on C33A, with CAOV3, in the test with CASKI, in the test on Es-2 and with HeLa was “inactive” each time.

Turning to `C1CN2CCC1CC2`, the max response in the test on CRL-7250 [1] was -5.27%; with HEK293, 1.2%. Further, the outcome with HaCat [2], with NIH3T3 [3], in the test with HACAT [4] and in the test on NIH3T3 [5] was inactive. The Potency entry with MCC-13, in the test on MCC-26, in the test on MKL-1, in the test with MKL-2, in the test on UISO and in the test with WaGa was “inactive” in each case. Besides, the Potency entry with C33A, in the test on CASKI, in the test with Es-2 and with HeLa was “inactive” in each case.

Turning to `O=c1[nH]c2cc(Cl)ccc2n1C1CCNCC1`, the molecule was classed as inactive in the test on CRL-7250 [1], in the test on HaCat [2], in the test with NIH3T3 [3], with CRL-7250 [6], in the test on HACAT [4] and in the test on NIH3T3 [5]. The max response with HEK293 was -8.77%. The Potency entry in the test on MCC-13, in the test with MCC-26, in the test with MKL-1, in the test with MKL-2, with UISO and in the test with WaGa was “inactive” each time. In addition, the Potency entry with C33A, in the test with CAOV3, in the test on Es-2 and in the test on HeLa was “inactive” each time.

With `C[C@]12CC[C@H]3[C@@H](CCC4=CC(=O)CC[C@@]43C)[C@@H]1CC[C@@H]2C(=O)O`, the molecule was classed as inactive with CRL-7250 [1], with HaCat [2], with CRL-7250 [6] and in the test with HACAT [4]. The max response in the test with HEK293 was -4.71%; with NIH3T3 [3], 3.4%. In addition, the Potency result with MCC-13, in the test on MCC-26, in the test on MKL-1, in the test with MKL-2, in the test on UISO and in the test with WaGa was “inactive” throughout. Besides, the Potency entry in the test on C33A, in the test with CAOV3, in the test on CASKI and with Es-2 was “inactive” each time.

In the case of `CCCCCCCCCCCC[N+](C)(C)CCOc1ccccc1`, the Potency is 18.8 µM (active) with CRL-7250 [1]; 8.41 µM (active) with HEK293; 16.8 µM (active) in the test on HaCat [2]; 23.7 µM (active) in the test with MCC-26; 2.66 µM (active) in the test on MKL-1; 1.06 µM (active) in the test with MKL-2. For the same molecule, the Potency in the test with UISO was 9.44 µM (active); with WaGa it was 4.22 µM (active); in the test with Es-2, 31.6 µM (active); in the test on HeLa it was 31.6 µM (active).

For the molecule `CCNc1nc(Cl)nc(NCC)n1`, the max response is -9.95% with CRL-7250 [1], 1.01% in the test with HEK293, -15.4% in the test on KB-3-1 and -12.6% in the test with NIH3T3 [3]. Also, the Potency result in the test on MCC-13, in the test with MCC-26, with MKL-1, with MKL-2, with UISO and with WaGa was “inactive” throughout. Further, the Potency result with C33A, in the test on CASKI, in the test with Es-2 and in the test on HeLa was “inactive” each time.

As to `Nc1ccc(N)cc1`, the max response with CRL-7250 [1] was -4.93%; in the test on KB-3-1 it was -3.68%; with NIH3T3 [3], -12%. In addition, the call in the test on HaCat [2] and with HACAT [4] was inactive. For the same molecule, the Potency result in the test on MCC-13, with MCC-26, in the test on MKL-1, in the test with MKL-2, in the test on UISO and in the test with WaGa was “inactive” each time. In addition, the Potency result in the test with C33A, with CASKI, in the test on Es-2 and in the test on HeLa was “inactive” throughout.
